Laboratory results from PubChem BioAssay.
Where “and” joins values, the source holds several entries; their conditions need not be identical. Equal values may be shown once. Calls of active or inactive are those of the source.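 How the source made its calls, unless noted: active means compounds whose cell count with miR-34 switched on is under 0.7 times the count with it off; inactive means the rest.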

Tests used:
[1] = tested on: Aerobactin synthetase IucA (Klebsiella pneumoniae); test: inhibition of K. pneumoniae IucA enzyme – biochemical, Tocris library, absorbance (AID 1345561; call rule not given here;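 further: 100% = enzyme without compound and 0% = no enzyme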); conditions: purified IucA enzyme assay, absorbance (OD) read-out; stronger effect = lower value;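 tested at 8 µM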
[2] = viability loss with induced miR-34 in A549 – imaging, A549 dox-inducible miR-34, nuclei and caspase counts, primary screen (AID 1347080); conditions: A549 miR-34 inducible, Hoechst nuclei count, 48 h
[3] = galactose survival enhancers in mitochondrial complex I cybrids – cell-based, galactose medium, ATP luminescence, primary screen (AID 1645843;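 active means z-score of at least 1.8 in each of two replicates, scored against plate mean and spread of sample wells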;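 further: positive z means more ATP and so rescue of galactose-driven cybrid death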); conditions: complex I mutant cybrid cells, 72 h, stronger effect = higher value
[4] = stronger effect = lower value, cell number ratio, induced over uninduced
[5] = measured here: relative caspase fold change +Dox/-Dox
[6] = measured here: total cells with miR-34 induction, stronger effect = lower value
[7] = measured here: total cells without miR-34 induction

| Structure (SMILES) | remaining activity [1] | fold change [2, 4] | fold change [2, 5] | cell count [2, 6] | cell count [2, 7] | z-score [3] |
| --- | --- | --- | --- | --- | --- | --- |
| O=[N+]([O-])c1cc(Cl)ccc1S(=O)(=O)N1CCN(Cc2ccccc2)CC1 | 110% (inactive) | 0.93 (inactive) | 1.18 | 8490 | 9130 | -0.68 (inactive) |
| Cc1cc(Cn2cnc3c2C[C@@H](C(=O)O)N(C(=O)C(c2ccccc2)c2ccccc2)C3)ccc1N(C)C | 122% (inactive) | 0.877 (inactive) | 0.611 | 8880 | 10100 | 0.245 (inactive) |
| CCc1cc(C2NNC(C)C2c2ccc3c(c2)OCCO3)c(O)cc1O (configuration not stated) | 92.2% (inactive) | 1.01 (inactive) | 1.27 | 4520 | 4490 | 0.625 (inactive) |
| Cc1ccc(OC[C@@H](O)[C@H](C)NC(C)C)c2c1CCC2 | 82.6% (inactive) | 0.94 (inactive) | 1.07 | 8280 | 8800 | -0.36 (inactive) |
| CC(O)(C(=O)Nc1ccc(S(=O)(=O)c2ccccc2)cc1)C(F)(F)F (configuration not stated) | 125% (inactive) | 0.907 (inactive) and 0.921 (inactive) | 1.29 and 0.986 | 4820 and 7390 | 5310 and 8020 | -0.32 (inactive) |
| CCOc1ccccc1O[C@H](c1ccccc1)[C@H]1CNCCO1 (racemic) | 119% (inactive) | 0.937 (inactive) | 0.923 | 7740 | 8260 | -0.36 (inactive) |
| O=c1oc(-c2ccc(C(F)(F)F)cc2)nn1Cc1cc(Cl)ccc1O | 93.9% (inactive) | 1.02 (inactive) | 1.81 | 6380 | 6280 | -0.655 (inactive) |
| O=C1c2ccccc2C(Cc2ccncc2)(Cc2ccncc2)c2ccccc21 | 107% (inactive) | 0.992 (inactive) | 1.04 | 7700 | 7770 | -0.13 (inactive) |
| CN1C[C@H]2c3ccccc3Oc3ccc(Cl)cc3[C@@H]2C1 (racemic) | 109% (inactive) | 0.868 (inactive) | 2.03 | 5560 | 6410 | -0.745 (inactive) |
| COc1cc(N)c(Cl)cc1C(=O)OCCCN1CCCCC1 | 102% (inactive) | 0.975 (inactive) | 0.823 | 9460 | 9700 | 0.255 (inactive) |
| CCS(=O)(=O)N1CCC[C@@H]2CN3CCc4cc(OC)ccc4[C@@H]3C[C@@H]21 | 87.2% (inactive) | 0.945 (inactive) | 0.859 | 8340 | 8820 | 0.46 (inactive) |
| Nc1ncnc2c1nc(Br)n2[C@@H]1O[C@@H]2COP(=O)(O)O[C@H]2[C@H]1O | 114% (inactive) | 0.96 (inactive) | 0.834 | 8030 | 8360 | -0.015 (inactive) |
| COc1ccccc1N1CCN(CCn2c(=O)[nH]c3c([nH]c4ccccc43)c2=O)CC1 | 108% (inactive) | 0.88 (inactive) | 0.64 | 8910 | 10100 | 1.92 (active) |
| Cc1cc(C)cc(C(=O)N(C)[C@H](Cc2ccc(-c3ccccc3)cc2)C(=O)N[C@@H](Cc2c[nH]c3ccccc23)C(=O)O)c1 | 125% (inactive) | 0.884 (inactive) | 0.967 | 8970 | 10100 | 7.92 (active) |
| CC1(C(=O)O)NCCc2cc(O)c(O)cc21 (configuration not stated) | 123% (inactive) | 0.987 (inactive) | 0.804 | 8540 | 8650 | -0.015 (inactive) |
| COc1ccc(-n2[nH]c3c4c(ncc3c2=O)CCCCC4)cc1 | 115% (inactive) | 0.906 (inactive) | 1.8 | 8550 | 9440 | 2.12 (active) |
| COc1cccc(NC(=O)/C=C/c2ccc(Cl)cc2)c1 | 93.6% (inactive) | 0.9 (inactive) | 1.32 | 5860 | 6510 | 0.75 (inactive) |
| O=[N+]([O-])c1ccccc1S(=O)(=O)NCC1CCC(CNCC2CCc3ccccc3C2)CC1 (configuration not stated) | 97.1% (inactive) | 0.747 (inactive) | 1.77 | 2050 | 2740 | -0.675 (inactive) |
| c1ccc(C(O[C@@H]2CCCN(CCc3ccc4c(c3)OCO4)C2)c2ccccc2)cc1 | 119% (inactive) | 0.989 (inactive) | 1.1 | 8350 | 8440 | -0.585 (inactive) |
| COC(=O)[C@H]1C2C[C@H]3c4[nH]c5ccccc5c4CCN3C[C@H]2CC[C@@H]1O (some centres not stated) | 106% (inactive) | 0.968 (inactive) | 0.826 | 8540 | 8820 | -0.115 (inactive) |
| N=C(N)S/C=C\C(=O)O | 104% (inactive) | 0.952 (inactive) | 0.563 | 8330 | 8750 | -0.28 (inactive) |

| Structure (SMILES) | remaining activity [1] | fold change [2, 4] | fold change [2, 5] | cell count [2, 6] | cell count [2, 7] | z-score [3] |
| --- | --- | --- | --- | --- | --- | --- |
| CN1CCN(CCc2ccc(Cl)c(Cl)c2)CC1 | 124% (inactive) | 1.04 (inactive) | 1.01 | 7800 | 7520 | -0.73 (inactive) |
| COc1cc(N)c(Cl)cc1C(=O)CCC1CCN(CCNS(C)(=O)=O)CC1 | 97.5% (inactive) | 0.928 (inactive) | 0.69 | 9240 | 9960 | 1.25 (inactive) |
| OC[C@H]1O[C@@H](n2cnc3c(NC4CCCC4)ncnc32)[C@H](O)[C@@H]1O | 123% (inactive) | 0.882 (inactive) | 0.89 | 9040 | 10200 | 0.51 (inactive) |
| CC(C)c1ccc2c(c1)CC[C@H]1[C@](C)(CN)CCC[C@]21C | 101% (inactive) | 0.931 (inactive) and 0.9 (inactive) | 0.286 and 1.62 | 5370 and 346 | 5760 and 384 | -0.56 (inactive) |
| N[C@@H](CC(=O)Nc1ccc(Oc2cc(F)c(F)cc2Br)cc1)C(=O)O | 98.2% (inactive) | 0.952 (inactive) | 1.1 | 7870 | 8270 | 0.265 (inactive) |
| CC(C)[C@H](NS(=O)(=O)c1ccc(-c2ccc(Br)cc2)cc1)C(=O)O | 100% (inactive) | 0.908 (inactive) | 1.47 | 8980 | 9890 | 0.745 (inactive) |
| O=C(Nc1ccc(C(F)(F)F)cn1)N1CCN(c2ncccc2C(F)(F)F)CC1 | 86.8% (inactive) | 0.952 (inactive) | 1.39 | 6230 | 6540 | -0.475 (inactive) |
| CCCCCCCCCCCCCCCC(=O)C(F)(F)F | 108% (inactive) | 1.01 (inactive) and 0.961 (inactive) | 0.782 and 1.06 | 5680 and 8900 | 5630 and 9260 | -0.105 (inactive) |
| O=C(Nc1ccc([N+](=O)[O-])cc1O)Nc1ccccc1Br | 105% (inactive) | 1.13 (inactive) and 1.09 (inactive) | 1.05 and 1.85 | 5450 and 2460 | 4830 and 2250 | -0.58 (inactive) |
| COc1ccc(NC(=O)c2cc(OCCCN(C)C)nn2Cc2ccccc2)cc1 | 99.8% (inactive) | 0.937 (inactive) | 1.3 | 8250 | 8810 | -0.3 (inactive) |
| OC[C@H]1O[C@@H](n2cnc3c(NC4CCCC4)nc(Cl)nc32)[C@H](O)[C@@H]1O | 122% (inactive) | 0.891 (inactive) | 0.662 | 8890 | 9980 | 0.55 (inactive) |
| CCC(=O)NC1CCc2cccc(OC)c2C1 (configuration not stated) | 123% (inactive) | 1.01 (inactive) | 0.925 | 8550 | 8470 | -0.165 (inactive) |
| CC(C)C[C@H](NC(=O)N1CCCCCC1)C(=O)N[C@H](Cc1cn(C)c2ccccc12)C(=O)N[C@H](Cc1ccccn1)C(=O)O | 87.9% (inactive) | 0.819 (inactive) | 0.926 | 7880 | 9620 | 1.25 (inactive) |
| O=C(O)c1cc(Oc2ccc([N+](=O)[O-])cc2)cc(Oc2ccc([N+](=O)[O-])cc2)c1 | 113% (inactive) | 0.979 (inactive) | 0.988 | 8410 | 8600 | 1.39 (inactive) |
| O=C(Nc1ccccc1)C12CC1/C(=N\O)c1ccccc1O2 (configuration not stated) | 107% (inactive) | 0.911 (inactive) | 0.471 | 7010 | 7700 | 0.135 (inactive) |
| CC(C)N1Cc2cc(S(C)(=O)=O)ccc2N(CCN2CC=C(c3c[nH]c4cc(F)ccc34)CC2)S1(=O)=O | 110% (inactive) | 0.929 (inactive) | 1.15 | 6990 | 7530 | 0.12 (inactive) |
| CCc1cc2c(c(CC)n1)CCC(=O)N2Cc1ccc(-c2ccccc2-c2nn[nH]n2)cc1 | 89.1% (inactive) | 0.902 (inactive) | 0.831 | 8410 | 9320 | 1.93 (inactive) |
| c1cc2c(cc1C1CCCCC1)c1c3n2CCNC3CCC1 (configuration not stated) | 102% (inactive) | 1.06 (inactive) | 1.07 | 430 | 406 | -1.23 (inactive) |
| NC(=O)N/N=C/c1ccc(Oc2ccc(F)cc2)cc1 | 94.3% (inactive) | 0.798 (inactive) | 2.22 | 7090 | 8890 | 0.135 (inactive) |
| Cc1cc(C)c(S(=O)(=O)Nc2ccccc2C(F)(F)F)c(C)c1 | 96.1% (inactive) | 0.879 (inactive) | 0.932 | 6450 | 7330 | 1.2 (inactive) |
| COC(=O)[C@H](Cc1ccc([N+](=O)[O-])cc1)NC(=O)c1cccc2ccccc12 | 101% (inactive) | 0.968 (inactive) | 0.966 | 9700 | 10000 | -0.13 (inactive) |
